Test results: the supplement of paper PMC12636033
± gives the standard deviation of the averaged measurements. In all, about 33,000 sequences were measured (“E-score (rank enrichment, -0.5 to 0.5)”: median about -0.0068, highest 2% from about 0.24 on). The sample as a whole holds a higher share of the highest values than the screen did.

Tested on: muMax20 (Max(13-93) K31hArg/K57hArg, M65Nle)
Test: PBM 8-mer E-score (E-score (rank enrichment, -0.5 to 0.5)); higher = stronger preferential binding
Procedure: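 Protein binding microarray (universal PBM chip covering all 10-mers in fixed probe flanks) with chemically synthesized human Max(13-93) bHLH-LZ analogs (not full-length Max) bearing noncanonical residues (hArg, Tha, Aib, Nle at 65) and aromatic Cys staples. Read-out per 8-mer (and its reverse complement): E-score (rank-based enrichment, -0.5 to 0.5) and Z-score of median probe intensity.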

Q: How did the “PBM 8-mer E-score” value turn out when AACATTGT was run?
A: 0.236 ± 0.013

Q: How did the “PBM 8-mer E-score” value turn out when AATAAATC was run?
A: 0.0155 ± 0.081

Q: How did the “PBM 8-mer E-score” value turn out when ACTATAGT was run?
A: 0.243 ± 0.03

Q: For TCAAGGGA, which “PBM 8-mer E-score” value is on record?
A: -0.065 ± 0.048

Q: For ACTACTTA, which “PBM 8-mer E-score” value is on record?
A: 0.114 ± 0.13

Q: Which “PBM 8-mer E-score” value does the source give for CACAATAA here?
A: 0.151 ± 0.0047

Q: Which “PBM 8-mer E-score” value does the source give for CAGCCTGA here?
A: -0.0558 ± 0.092

Q: For CGGGCGAG, which “PBM 8-mer E-score” value is on record?
A: -0.112 ± 0.12

Q: How did the “PBM 8-mer E-score” value turn out when CATAATAC was run?
A: 0.26 ± 0.066

Q: For ACCTGTTG, which “PBM 8-mer E-score” value is on record?
A: 0.112 ± 0.12

Q: With ACTCCATC as the sequence, how does the “PBM 8-mer E-score” value read?
A: -0.129 ± 0.053

Q: Which “PBM 8-mer E-score” value does the source give for ATATACGA here?
A: 0.247 ± 0.017

Q: How did the “PBM 8-mer E-score” value turn out when TAGGTTCA was run?
A: -0.12 ± 0.087

Q: For TGTTATAA, which “PBM 8-mer E-score” value is on record?
A: 0.279 ± 0.056

Q: Which “PBM 8-mer E-score” value does the source give for CACATACG here?
A: 0.0977 ± 0.026

Q: Which “PBM 8-mer E-score” value does the source give for CCCACGCC here?
A: -0.00197 ± 0.078

Q: For GTTTTACA, which “PBM 8-mer E-score” value is on record?
A: 0.0874 ± 0.0056

Q: Which “PBM 8-mer E-score” value does the source give for ATCATGTC here?
A: 0.225 ± 0.024

Q: How did the “PBM 8-mer E-score” value turn out when AAATACAA was run?
A: 0.19 ± 0.018

Q: ATCATACA was tested. Which “PBM 8-mer E-score” value did it give?
A: 0.28 ± 0.069

Q: Which “PBM 8-mer E-score” value does the source give for ATAATAAT here?
A: 0.205 ± 0.05

Q: GAAAAGGC was tested. Which “PBM 8-mer E-score” value did it give?
A: 0.3 ± 0.074

Q: With ACAGAGTC as the sequence, how does the “PBM 8-mer E-score” value read?
A: -0.0304 ± 0.021

Q: With AACATGTA as the sequence, how does the “PBM 8-mer E-score” value read?
A: 0.256 ± 0.028

Q: With CTTTGAAA as the sequence, how does the “PBM 8-mer E-score” value read?
A: 0.159 ± 0.0086

Q: Which “PBM 8-mer E-score” value does the source give for CACGTTTA here?
A: 0.0929 ± 0.011

Q: With CACCGCTG as the sequence, how does the “PBM 8-mer E-score” value read?
A: -0.316 ± 0.09

Q: Which “PBM 8-mer E-score” value does the source give for CGTGCTAA here?
A: -0.0595 ± 0.097

Q: How did the “PBM 8-mer E-score” value turn out when CACGTATC was run?
A: 0.158 ± 0.0092

Q: For ATGCCCAG, which “PBM 8-mer E-score” value is on record?
A: -0.219 ± 0.063

Q: With ATGTGTTC as the sequence, how does the “PBM 8-mer E-score” value read?
A: -0.0235 ± 0.019

Q: Which “PBM 8-mer E-score” value does the source give for GGGCGGAC here?
A: -0.19 ± 0.067

Q: For ACACGCGG, which “PBM 8-mer E-score” value is on record?
A: 0.246 ± 0.046

Q: Which “PBM 8-mer E-score” value does the source give for CACATATG here?
A: 0.131 ± 0.036

Q: For GGTGAAGA, which “PBM 8-mer E-score” value is on record?
A: -0.0661 ± 0.032

Q: GAGCACCC was tested. Which “PBM 8-mer E-score” value did it give?
A: -0.166 ± 0.061

Q: How did the “PBM 8-mer E-score” value turn out when ATGGTAAG was run?
A: 0.0283 ± 0.054

Q: TCACATGA was tested. Which “PBM 8-mer E-score” value did it give?
A: 0.173 ± 0.029

Q: TATATAGA was tested. Which “PBM 8-mer E-score” value did it give?
A: 0.0968 ± 0.19

Q: AGTGTGTA was tested. Which “PBM 8-mer E-score” value did it give?
A: 0.121 ± 0.0059

Q: How did the “PBM 8-mer E-score” value turn out when ATAAATAA was run?
A: 0.231 ± 0.0076

Q: For GCACCCGA, which “PBM 8-mer E-score” value is on record?
A: -0.265 ± 0.009

Q: Which “PBM 8-mer E-score” value does the source give for ACATACGC here?
A: 0.078 ± 0.081

Q: How did the “PBM 8-mer E-score” value turn out when ATCACGTC was run?
A: 0.182 ± 0.045

Q: For CGTATACA, which “PBM 8-mer E-score” value is on record?
A: 0.216 ± 0.049

Q: Which “PBM 8-mer E-score” value does the source give for ATGCAACG here?
A: 0.251 ± 0.079

Q: Which “PBM 8-mer E-score” value does the source give for ACTGAGGA here?
A: -0.126 ± 0.025

Q: With ACACGTGT as the sequence, how does the “PBM 8-mer E-score” value read?
A: 0.469 ± 0.029

Q: AACGCGTG was tested. Which “PBM 8-mer E-score” value did it give?
A: 0.144 ± 0.01

Q: ACCACGCC was tested. Which “PBM 8-mer E-score” value did it give?
A: -0.112 ± 0.055

Q: Which “PBM 8-mer E-score” value does the source give for GCGGGCTA here?
A: -0.103 ± 0.02

Q: With CCGGATAA as the sequence, how does the “PBM 8-mer E-score” value read?
A: -0.0458 ± 0.13

Q: How did the “PBM 8-mer E-score” value turn out when GGGGGACC was run?
A: -0.296 ± 0.013

Q: How did the “PBM 8-mer E-score” value turn out when AATACACA was run?
A: 0.308 ± 0.05

Q: With ATATATAT as the sequence, how does the “PBM 8-mer E-score” value read?
A: 0.155 ± 0.016

Q: With TCGTGTAA as the sequence, how does the “PBM 8-mer E-score” value read?
A: 0.13 ± 0.07

Q: CCCGTCTC was tested. Which “PBM 8-mer E-score” value did it give?
A: -0.0114 ± 0.0032

Q: How did the “PBM 8-mer E-score” value turn out when CATAGCAA was run?
A: 0.209 ± 0.024

Q: How did the “PBM 8-mer E-score” value turn out when CAAGGCCG was run?
A: -0.0484 ± 0.016

Q: With AGAGCATA as the sequence, how does the “PBM 8-mer E-score” value read?
A: 0.0465 ± 0.086

Q: For AATGAAAA, which “PBM 8-mer E-score” value is on record?
A: 0.13 ± 0.0019

Q: Which “PBM 8-mer E-score” value does the source give for GGTATCTA here?
A: -0.022 ± 0.064

Q: With AACAAGTC as the sequence, how does the “PBM 8-mer E-score” value read?
A: 0.141 ± 0.024

Q: AAGTATAA was tested. Which “PBM 8-mer E-score” value did it give?
A: 0.215 ± 0.033

Q: How did the “PBM 8-mer E-score” value turn out when AATGGTAT was run?
A: 0.213 ± 0.019

Q: Which “PBM 8-mer E-score” value does the source give for AGCTGTAC here?
A: -0.0262 ± 0.13

Q: CCTTATTA was tested. Which “PBM 8-mer E-score” value did it give?
A: 0.28 ± 0.04

Q: For AAAATACA, which “PBM 8-mer E-score” value is on record?
A: 0.159 ± 0.058

Q: With AAGTGATG as the sequence, how does the “PBM 8-mer E-score” value read?
A: 0.129 ± 0.12

Q: For AGCGCTCC, which “PBM 8-mer E-score” value is on record?
A: -0.263 ± 0.015

Q: With AGGCGCAA as the sequence, how does the “PBM 8-mer E-score” value read?
A: -0.0721 ± 0.067

Q: Which “PBM 8-mer E-score” value does the source give for ATAGTTAC here?
A: 0.181 ± 0.06

Q: For ACAACCCC, which “PBM 8-mer E-score” value is on record?
A: 0.0696 ± 0.03

Q: For ATGCATGC, which “PBM 8-mer E-score” value is on record?
A: 0.198 ± 0.11

Q: How did the “PBM 8-mer E-score” value turn out when AATATTCG was run?
A: 0.134 ± 0.0048

Q: How did the “PBM 8-mer E-score” value turn out when ACGTGCAC was run?
A: 0.334 ± 0.11

Q: Which “PBM 8-mer E-score” value does the source give for ATCTCAAT here?
A: 0.0437 ± 0.22

Q: Which “PBM 8-mer E-score” value does the source give for ATTCCACA here?
A: 0.101 ± 0.1

Q: For ATAGTAAA, which “PBM 8-mer E-score” value is on record?
A: 0.262 ± 0.012

Q: With AAAAAGCG as the sequence, how does the “PBM 8-mer E-score” value read?
A: 0.0746 ± 0.018

Q: AACATATA was tested. Which “PBM 8-mer E-score” value did it give?
A: 0.286 ± 0.079

Q: GTTCCCGA was tested. Which “PBM 8-mer E-score” value did it give?
A: -0.272 ± 0.029

Q: Which “PBM 8-mer E-score” value does the source give for TCTTGAAA here?
A: 0.0967 ± 0.01

Q: ATATTTAA was tested. Which “PBM 8-mer E-score” value did it give?
A: 0.344 ± 0.013

Q: CTACCGAA was tested. Which “PBM 8-mer E-score” value did it give?
A: -0.1 ± 0.022

Q: How did the “PBM 8-mer E-score” value turn out when AAGTTATA was run?
A: 0.156 ± 0.018

Q: For ACATGAAC, which “PBM 8-mer E-score” value is on record?
A: 0.0854 ± 0.018

Q: For AACTGTAG, which “PBM 8-mer E-score” value is on record?
A: -0.00575 ± 0.073

Q: With TTATTAAA as the sequence, how does the “PBM 8-mer E-score” value read?
A: 0.142 ± 0.044

Q: For CAAGATAC, which “PBM 8-mer E-score” value is on record?
A: 0.153 ± 0.0086

Q: For GATGTATA, which “PBM 8-mer E-score” value is on record?
A: 0.103 ± 0.14

Q: With TACATAAA as the sequence, how does the “PBM 8-mer E-score” value read?
A: 0.239 ± 0.025

Q: With GACGCGTA as the sequence, how does the “PBM 8-mer E-score” value read?
A: 0.0707 ± 0.061

Q: For AAAACCTC, which “PBM 8-mer E-score” value is on record?
A: 0.104 ± 0.039

Q: Which “PBM 8-mer E-score” value does the source give for CACGCGGA here?
A: 0.289 ± 0.066

Q: For GGCATGCA, which “PBM 8-mer E-score” value is on record?
A: 0.106 ± 0.091

Q: For ACGTGTCC, which “PBM 8-mer E-score” value is on record?
A: 0.166 ± 0.052

Q: For AGATGTGC, which “PBM 8-mer E-score” value is on record?
A: -0.0232 ± 0.13

Q: How did the “PBM 8-mer E-score” value turn out when AATAACAC was run?
A: 0.122 ± 0.0046

Q: Which “PBM 8-mer E-score” value does the source give for AGCGTGAT here?
A: 0.25 ± 0.013

Q: Which “PBM 8-mer E-score” value does the source give for AACGTGAT here?
A: 0.272 ± 0.01

Q: AACTTACG was tested. Which “PBM 8-mer E-score” value did it give?
A: 0.0512 ± 0.088

Q: With ACTTCCGC as the sequence, how does the “PBM 8-mer E-score” value read?
A: -0.0937 ± 0.045

Q: With ACGTATCT as the sequence, how does the “PBM 8-mer E-score” value read?
A: 0.0322 ± 0.12

Q: GATATACA was tested. Which “PBM 8-mer E-score” value did it give?
A: 0.0962 ± 0.0042

Q: With ATGTATCA as the sequence, how does the “PBM 8-mer E-score” value read?
A: 0.135 ± 0.08

Q: With AAAGACGA as the sequence, how does the “PBM 8-mer E-score” value read?
A: 0.246 ± 0.0064

Q: Which “PBM 8-mer E-score” value does the source give for TACAAATA here?
A: 0.313 ± 0.007

Q: With AGCAAATG as the sequence, how does the “PBM 8-mer E-score” value read?
A: 0.0747 ± 0.051

Q: With GAGTTATA as the sequence, how does the “PBM 8-mer E-score” value read?
A: 0.173 ± 0.0073
